Experimental findings from PubChem BioAssay (Tox21) are described below.

Several values for one entry are separate records, joined by “and”; a condition that tells them apart may be missing. Equal entries are not always repeated. Results filed as inconclusive are left out. Some structures have more than one record in an assay (separate samples or runs), and their calls can disagree. Activity calls are given as the source filed them. Unless noted, calls follow the shape of the dose curve; as a rule, active = well fitted curve in the direction sought with a large enough effect in the repeat runs; inconclusive = weak or mixed curves; inactive = no such curve, though single readings can be large; an effect the other way counts as inactive or inconclusive.

For assay [1], the target named is Thyrotropin-releasing hormone receptor (Homo sapiens) (UniProt P34981). Kind of assay: qHTS assay to identify small molecule agonists of the thyrotropin-releasing hormone receptor (TRHR) signaling pathway (AID 1346891; calls by dose curve; also: series mostly up to about 58 µM). The method, boiled down: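 TRHR-expressing HEK293 cells were plated 18 h at 37 °C/5% CO2, loaded with calcium dye 2 h at 37 °C, then given compound in DMSO; fluorescence was read kinetically for 3 min at 1 s intervals.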

Assay [2] is described as follows: Human pregnane X receptor (PXR) small molecule agonists, qHTS cell viability counter screen (AID 1346977). Also: nearly all actives have a fitted effect of over 50% in size. The method, boiled down:
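PXR-Luc HepG2 cells in medium with 5% charcoal-stripped FBS were pre-incubated 5hr, then exposed to compounds for 24hr at 37C. Viability was read in the same wells by CellTiter-Fluor fluorescence, reagent added after 23hr with a 1hr incubation.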

A short description of assay [3]: Caspase-3/7 induction in HepG2 cells by small molecules, qHTS assay (AID 1346978). Also: nearly all actives have a fitted effect of over 15% in size. In outline:
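Wild-type HepG2 cells (2,000/well) were settled 5 h at 37 C, 5% CO2, then exposed to compounds in DMSO for 17 h. Caspase-3/7 activity was read by luminescence 30 min after adding Caspase-Glo 3/7 reagent at room temperature.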

Assay [4] in a line: Caspase-3/7 induction in CHO-K1 cells by small molecules, qHTS cell viability counter screen (AID 1346979). Also: nearly all actives have a fitted effect of over 35% in size. In outline:
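Wild-type CHO-K1 cells were seeded at 1,500 per well, rested 5hr at 37 C, then exposed to compounds in DMSO. After 16hr, CellTiter-Fluor reagent was added and fluorescence read 1hr later as the viability measure.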

Assay [5] in a line: Caspase-3/7 induction in CHO-K1 cells by small molecules, qHTS assay (AID 1346980). Also: nearly all actives have a fitted effect of over 15% in size. In outline:
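Wild-type cells were seeded at 1,500 per well and settled 5 hr at 37 C, 5% CO2, then exposed to DMSO-dissolved compounds for 17 hr. Caspase-Glo 3/7 reagent was added, and luminescence was read after 30min at room temperature.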

Assay [6] in a line: Caspase-3/7 induction in HepG2 cells by small molecules, qHTS cell viability counter screen (AID 1346981). Also: series mostly up to about 92 µM; nearly all actives have a fitted effect of over 30% in size. The method, boiled down: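 Wild-type HepG2 cells, 2,000/well, settled 5 hr at 37 C, 5% CO2 before compound addition. Viability read by CellTiter-Fluor fluorescence, reagent added after 16 hr compound exposure, then 1 hr at 37C, in the same wells as the caspase read.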
The target of assay [7] is Voltage-gated inwardly rectifying potassium channel KCNH2 (Homo sapiens) (UniProt Q12809). Kind of assay: Human Ether-a-go-go-Related Gene (hERG) channel small molecule antagonists: fluorescence cell-based qHTS assay (AID 1671200).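 Also: hERG-expressing U2OS cells given a thallium stimulus after FluxOR II dye loading; series mostly up to about 77 µM; nearly all actives have a fitted effect of over 50% in size.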 In outline:
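U2OS cells expressing the channel were plated at 1000 cells/well, incubated overnight at 37 C, then loaded with FluxOR II thallium-sensitive dye for 1 h at room temperature in the dark, with a further 10 min at room temperature before stimulation.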

For assay [8], the target named is Nuclear receptor subfamily 1 group I member 2 (Homo sapiens) (UniProt O75469). The assay is described as follows: Human pregnane X receptor (PXR) small molecule agonists, qHTS assay (AID 1346982). Also: nearly all actives have a fitted effect of over 35% in size. Also: potency is read from the fitted curve at half-maximal effect. The method, boiled down: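 PXR-Luc HepG2 reporter cells (CYP3A4-driven luciferase) in 5% charcoal-stripped FBS medium, plated 5 h before compound addition, then treated 24 h at 37C. Luciferase read by ONE-Glo luminescence after 30 min at room temperature.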

The target of assay [9] is Cytochrome P450 2D6 (Homo sapiens) (UniProt P10635). Kind of assay: Cytochrome P450 Family 2 Subfamily D Member 6 (CYP2D6) small molecule antagonists: luciferase reporter qHTS assay (AID 1671196). Also: nearly all actives have a fitted effect of over 50% in size. Also: potency is read from the fitted curve at half-maximal effect. The method, boiled down:
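Cell-free P450-Glo system: CYP2D6 with proluciferin substrate was pre-incubated with compound for 10 min, then reacted with NADPH regeneration for 1 h at room temperature. Luciferin product was detected after 20 min, and data were reported as relative luminescence units.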

Assay [10] has as its target Cytochrome P450 2C19 (Homo sapiens) (UniProt P33261). Kind of assay: Cytochrome P450 Family 2 Subfamily C Member 19 (CYP2C19) small molecule antagonists: luciferase reporter qHTS assay (AID 1671197). Also: nearly all actives have a fitted effect of over 65% in size. Also: potency is read from the fitted curve at half-maximal effect. The method, boiled down:
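Inhibition of CYP2C19 was scored from loss of luminescence in a P450-Glo proluciferin substrate assay, NADPH-started and run 1 h at 37C, with ketoconazole as positive control.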

The target in assay [11] is Cytochrome P450 2C9 (Homo sapiens) (UniProt P11712). The assay is described as follows: Cytochrome P450 Family 2 Subfamily C Member 9 (CYP2C9) small molecule antagonists: luciferase reporter qHTS assay (AID 1671198). Also: nearly all actives have a fitted effect of over 50% in size. Also: potency is read from the fitted curve at half-maximal effect. The method, boiled down:
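CYP2C9 activity was measured with a P450-Glo proluciferin substrate. Enzyme–substrate mix was held with compound for 10 min at room temperature, then NADPH regeneration solution was added for 1 h at 37C. Luciferin product was read as luminescence.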

The target of assay [12] is Cytochrome P450 1A2 (Homo sapiens) (UniProt P05177). The assay is described as follows: Cytochrome P450 Family 1 Subfamily A Member 2 (CYP1A2) small molecule antagonists: luciferase reporter qHTS assay (AID 1671199). Also: nearly all actives have a fitted effect of over 50% in size. Also: potency is read from the fitted curve at half-maximal effect. The method, boiled down: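 P450-Glo CYP1A2 enzyme–proluciferin substrate mix with compound 10 min at room temperature, then NADPH regeneration 1 h at room temperature. Luciferin detection reagent added, luminescence read after 20 min; furafylline positive control.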

The target in assay [13] is Cytochrome P450 3A4 (Homo sapiens) (UniProt P08684). The assay is described as follows: Cytochrome P450 Family 3 Subfamily A Member 4 (CYP3A4) small molecule antagonists: luciferase reporter qHTS assay (AID 1671201). Also: nearly all actives have a fitted effect of over 50% in size. Also: potency is read from the fitted curve at half-maximal effect. In outline:
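P450-Glo CYP3A4 system with proluciferin substrate; compounds preincubated 10 min RT with enzyme-substrate mix, then NADPH regeneration added for 1 h RT. Detection reagent 20 min, luminescence read as relative luminescence units.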

Assay [14] addresses Nuclear receptor subfamily 1 group I member 2 (Rattus norvegicus) (UniProt Q9R1A7). The assay is described as follows: Rat pregnane X receptor (rPXR) activation by small molecules, qHTS assay (AID 1346983). Also: nearly all actives have a fitted effect of over 20% in size. The settings on record: rPXR luciferase reporter cells, One-Glo luminescence, 24 h; stronger effect = higher value. The method, boiled down:
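Cell-based rPXR luciferase reporter assay, 2,000 cells per well, rested 5hr at 37 C before compound addition in DMSO, then 24 hr at 37 C. One-Glo reagent was added and luminescence read after 30 min at room temperature.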
% is scaled to controls: 0 for no effect and ±100 for the full control effect.

Chain of Voltage-gated inwardly rectifying potassium channel KCNH2 (Homo sapiens) (Q12809 whole entry, looked up): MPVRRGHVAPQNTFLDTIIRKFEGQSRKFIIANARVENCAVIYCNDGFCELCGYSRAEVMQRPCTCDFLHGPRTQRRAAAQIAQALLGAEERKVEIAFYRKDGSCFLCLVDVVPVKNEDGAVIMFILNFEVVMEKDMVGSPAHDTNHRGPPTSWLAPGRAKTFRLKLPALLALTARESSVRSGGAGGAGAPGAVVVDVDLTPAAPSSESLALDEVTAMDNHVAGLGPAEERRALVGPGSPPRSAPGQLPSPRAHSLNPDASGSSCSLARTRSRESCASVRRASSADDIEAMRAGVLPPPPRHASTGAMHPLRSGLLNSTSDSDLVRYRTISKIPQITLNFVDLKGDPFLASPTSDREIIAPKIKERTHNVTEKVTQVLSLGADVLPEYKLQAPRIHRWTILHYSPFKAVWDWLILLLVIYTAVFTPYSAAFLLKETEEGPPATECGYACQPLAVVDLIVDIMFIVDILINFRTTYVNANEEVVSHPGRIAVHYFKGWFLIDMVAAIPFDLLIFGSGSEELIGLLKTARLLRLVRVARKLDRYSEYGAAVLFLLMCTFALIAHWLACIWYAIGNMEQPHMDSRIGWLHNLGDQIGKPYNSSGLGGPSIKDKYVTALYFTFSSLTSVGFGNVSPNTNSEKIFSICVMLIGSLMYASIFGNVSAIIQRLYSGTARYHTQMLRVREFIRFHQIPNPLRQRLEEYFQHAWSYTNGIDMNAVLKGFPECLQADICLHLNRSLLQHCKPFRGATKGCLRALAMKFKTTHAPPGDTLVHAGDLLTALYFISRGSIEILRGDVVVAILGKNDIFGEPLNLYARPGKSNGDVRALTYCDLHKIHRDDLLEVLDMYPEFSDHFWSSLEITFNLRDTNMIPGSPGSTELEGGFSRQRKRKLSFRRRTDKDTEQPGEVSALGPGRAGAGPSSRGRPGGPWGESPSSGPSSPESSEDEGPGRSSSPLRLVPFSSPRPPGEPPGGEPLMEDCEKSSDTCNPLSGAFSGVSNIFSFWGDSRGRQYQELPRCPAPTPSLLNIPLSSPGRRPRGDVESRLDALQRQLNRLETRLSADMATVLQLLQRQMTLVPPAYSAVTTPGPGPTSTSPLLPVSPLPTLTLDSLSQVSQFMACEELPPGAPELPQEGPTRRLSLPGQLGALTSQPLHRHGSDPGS
Chain of Nuclear receptor subfamily 1 group I member 2 (Homo sapiens) (O75469 whole entry, looked up): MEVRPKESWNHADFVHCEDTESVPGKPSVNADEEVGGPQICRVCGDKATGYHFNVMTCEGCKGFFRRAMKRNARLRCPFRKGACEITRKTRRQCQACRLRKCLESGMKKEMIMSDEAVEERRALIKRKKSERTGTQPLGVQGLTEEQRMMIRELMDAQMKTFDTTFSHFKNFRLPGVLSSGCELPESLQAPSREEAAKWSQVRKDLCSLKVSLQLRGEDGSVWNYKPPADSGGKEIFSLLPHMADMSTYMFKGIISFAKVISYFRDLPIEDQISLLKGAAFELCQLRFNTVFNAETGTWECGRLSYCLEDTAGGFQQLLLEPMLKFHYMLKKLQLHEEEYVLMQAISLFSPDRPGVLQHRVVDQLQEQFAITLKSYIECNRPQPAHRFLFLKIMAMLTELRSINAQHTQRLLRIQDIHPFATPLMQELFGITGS
Chain of Cytochrome P450 2C9 (Homo sapiens) (P11712 whole entry, looked up): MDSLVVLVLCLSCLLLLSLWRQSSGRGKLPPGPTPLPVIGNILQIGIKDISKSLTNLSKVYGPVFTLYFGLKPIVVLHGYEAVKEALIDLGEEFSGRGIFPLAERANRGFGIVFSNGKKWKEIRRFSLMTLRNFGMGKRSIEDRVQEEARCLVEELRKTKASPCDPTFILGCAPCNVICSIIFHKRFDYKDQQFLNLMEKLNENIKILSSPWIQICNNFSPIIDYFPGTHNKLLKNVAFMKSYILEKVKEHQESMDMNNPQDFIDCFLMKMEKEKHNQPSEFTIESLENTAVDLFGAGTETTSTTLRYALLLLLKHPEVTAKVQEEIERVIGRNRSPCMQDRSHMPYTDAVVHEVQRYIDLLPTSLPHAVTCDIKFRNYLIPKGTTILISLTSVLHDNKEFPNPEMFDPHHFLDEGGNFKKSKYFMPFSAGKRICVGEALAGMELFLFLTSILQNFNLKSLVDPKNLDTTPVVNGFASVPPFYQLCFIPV
Chain of Cytochrome P450 2D6 (Homo sapiens) (P10635 whole entry, looked up): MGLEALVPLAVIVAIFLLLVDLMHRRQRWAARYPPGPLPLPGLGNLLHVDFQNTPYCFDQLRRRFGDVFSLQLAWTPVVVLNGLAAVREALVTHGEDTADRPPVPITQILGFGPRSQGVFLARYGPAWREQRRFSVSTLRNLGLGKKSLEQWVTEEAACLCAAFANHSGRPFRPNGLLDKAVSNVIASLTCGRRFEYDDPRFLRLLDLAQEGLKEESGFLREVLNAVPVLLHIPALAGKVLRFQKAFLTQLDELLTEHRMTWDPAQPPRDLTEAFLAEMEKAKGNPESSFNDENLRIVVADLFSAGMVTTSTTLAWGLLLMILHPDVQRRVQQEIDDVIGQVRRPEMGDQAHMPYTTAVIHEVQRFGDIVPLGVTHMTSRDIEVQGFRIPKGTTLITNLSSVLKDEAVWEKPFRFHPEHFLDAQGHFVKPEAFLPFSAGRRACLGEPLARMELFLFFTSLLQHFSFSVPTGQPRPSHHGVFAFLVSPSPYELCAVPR
Chain of Cytochrome P450 2C19 (Homo sapiens) (P33261 whole entry, looked up): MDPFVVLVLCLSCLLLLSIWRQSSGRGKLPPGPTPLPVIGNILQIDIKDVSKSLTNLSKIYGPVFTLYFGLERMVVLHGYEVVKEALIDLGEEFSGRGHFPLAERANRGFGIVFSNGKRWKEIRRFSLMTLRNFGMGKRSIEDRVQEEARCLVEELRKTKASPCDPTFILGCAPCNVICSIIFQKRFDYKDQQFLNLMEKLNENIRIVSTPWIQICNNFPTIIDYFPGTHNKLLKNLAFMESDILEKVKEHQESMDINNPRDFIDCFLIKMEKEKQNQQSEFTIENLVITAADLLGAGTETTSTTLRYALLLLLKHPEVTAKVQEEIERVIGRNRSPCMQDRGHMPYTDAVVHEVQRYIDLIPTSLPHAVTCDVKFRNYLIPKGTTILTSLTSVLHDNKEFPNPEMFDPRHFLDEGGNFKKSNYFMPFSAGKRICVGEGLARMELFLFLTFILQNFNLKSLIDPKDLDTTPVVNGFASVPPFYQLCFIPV
Chain of Cytochrome P450 1A2 (Homo sapiens) (P05177 whole entry, looked up): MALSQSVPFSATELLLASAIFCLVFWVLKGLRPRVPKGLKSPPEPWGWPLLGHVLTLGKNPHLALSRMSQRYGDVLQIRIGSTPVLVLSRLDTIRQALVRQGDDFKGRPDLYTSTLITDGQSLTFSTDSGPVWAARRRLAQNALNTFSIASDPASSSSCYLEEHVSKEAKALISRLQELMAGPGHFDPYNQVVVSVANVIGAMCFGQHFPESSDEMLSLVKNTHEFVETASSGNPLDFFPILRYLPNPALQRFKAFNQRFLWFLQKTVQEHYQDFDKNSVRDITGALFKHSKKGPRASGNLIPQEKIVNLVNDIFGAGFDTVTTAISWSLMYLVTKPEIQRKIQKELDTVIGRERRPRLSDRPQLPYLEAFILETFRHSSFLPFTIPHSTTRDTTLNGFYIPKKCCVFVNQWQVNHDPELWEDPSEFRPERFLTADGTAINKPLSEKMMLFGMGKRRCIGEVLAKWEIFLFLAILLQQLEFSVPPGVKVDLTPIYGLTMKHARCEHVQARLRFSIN
Chain of Cytochrome P450 3A4 (Homo sapiens) (P08684 whole entry, looked up): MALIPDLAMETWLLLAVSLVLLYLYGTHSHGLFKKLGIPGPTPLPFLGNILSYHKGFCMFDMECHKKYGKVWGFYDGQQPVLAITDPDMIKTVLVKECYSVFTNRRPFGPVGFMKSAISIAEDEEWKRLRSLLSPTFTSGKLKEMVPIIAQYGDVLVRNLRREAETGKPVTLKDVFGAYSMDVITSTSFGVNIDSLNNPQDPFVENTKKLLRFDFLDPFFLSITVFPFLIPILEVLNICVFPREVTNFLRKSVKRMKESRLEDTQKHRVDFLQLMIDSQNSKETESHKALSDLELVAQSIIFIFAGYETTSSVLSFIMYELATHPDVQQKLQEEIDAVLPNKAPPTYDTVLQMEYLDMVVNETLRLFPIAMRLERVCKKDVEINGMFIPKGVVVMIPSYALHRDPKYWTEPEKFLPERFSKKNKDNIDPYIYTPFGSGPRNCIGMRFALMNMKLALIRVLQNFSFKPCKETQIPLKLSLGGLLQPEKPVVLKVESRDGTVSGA
Chain of Thyrotropin-releasing hormone receptor (Homo sapiens) (P34981 whole entry, looked up): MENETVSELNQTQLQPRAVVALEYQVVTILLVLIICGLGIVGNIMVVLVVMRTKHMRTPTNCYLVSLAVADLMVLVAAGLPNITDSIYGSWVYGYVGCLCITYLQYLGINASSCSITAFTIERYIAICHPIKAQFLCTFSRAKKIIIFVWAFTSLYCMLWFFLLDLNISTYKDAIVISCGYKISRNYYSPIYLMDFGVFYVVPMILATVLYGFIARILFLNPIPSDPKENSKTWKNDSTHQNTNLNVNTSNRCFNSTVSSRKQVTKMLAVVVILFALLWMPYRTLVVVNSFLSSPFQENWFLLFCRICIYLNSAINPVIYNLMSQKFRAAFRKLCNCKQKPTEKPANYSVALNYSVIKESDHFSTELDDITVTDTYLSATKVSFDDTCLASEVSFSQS
Chain of Nuclear receptor subfamily 1 group I member 2 (Rattus norvegicus) (Q9R1A7 whole entry, looked up): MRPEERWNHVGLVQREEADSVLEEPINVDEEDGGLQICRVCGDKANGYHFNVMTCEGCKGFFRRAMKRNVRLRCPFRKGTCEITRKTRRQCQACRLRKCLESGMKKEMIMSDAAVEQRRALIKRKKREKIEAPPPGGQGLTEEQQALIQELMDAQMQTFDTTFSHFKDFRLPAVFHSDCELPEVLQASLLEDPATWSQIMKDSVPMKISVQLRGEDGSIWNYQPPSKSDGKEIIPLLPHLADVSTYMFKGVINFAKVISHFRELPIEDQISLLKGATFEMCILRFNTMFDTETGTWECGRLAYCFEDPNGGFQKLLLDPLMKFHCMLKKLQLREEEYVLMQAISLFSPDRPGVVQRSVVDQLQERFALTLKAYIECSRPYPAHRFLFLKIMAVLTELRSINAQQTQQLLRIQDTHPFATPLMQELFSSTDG

Turning to `COc1ccccc1OCC(O)CO` (stereo unspecified), the molecule was classed as inactive in assay [1] and in assay [5]. Moreover, the Potency entry in assay [2], in assay [3], in assay [4], in [6] and in [7] was “inactive” throughout.
As for `O=C(O)c1cc2ccccc2cc1O`, the Potency entry in assay [2], in assay [3], in assay [4], in assay [6], in assay [9] and in [7] was “inactive” each time. For the same molecule, the Potency entry in assay [13] was “inactive”. Besides, the call in [5] was inactive. Further, the Potency is 54.1 µM (active) in [8]; 35.3 µM (active) and 79.6 µM (active) in assay [10]; 62.8 µM (active) and 56.4 µM (active) in [11]; 39.9 µM (active) in assay [12].
As for `CC1(C)S[C@@H]2[C@H](NC(=O)COc3ccccc3)C(=O)N2[C@H]1C(=O)O`, the call in assay [1] and in assay [5] was inactive. For the same molecule, the Potency entry in assay [2], in assay [3], in assay [4], in assay [6], in assay [10] and in assay [12] was “inactive” throughout. In addition, the Potency entry in assay [7] is “inactive”.
Turning to `O=C(OCC1CCC2OC2C1)C1CCC2OC2C1` (stereo unspecified), the Potency result in assay [2], in [3], in [4], in [6], in assay [8] and in assay [10] was “inactive” in each case. Also, the Potency entry in [7] is “inactive”. Besides, the molecule was classed as inactive in assay [5]. Further, the Potency in assay [9] was 16.6 µM (active) and inactive; in [11] it was 71 µM (active).
In the case of `CC(C)(C#N)c1cc(Cn2cncn2)cc(C(C)(C)C#N)c1`, the Potency entry in assay [2], in assay [3], in assay [4], in assay [6], in assay [9] and in [7] was “inactive” throughout. The molecule was called inactive in assay [5]. In assay [14], the max activation was 0.273% (inactive). For the same molecule, the Potency in [10] was 21.8 µM (active) and 15.5 µM (active); in assay [11], 9.75 µM (active) and 8.71 µM (active); in assay [12], 9.75 µM (active) and 15.5 µM (active).
For `CN(C)c1ccc(Cc2ccc(N(C)C)cc2)cc1`, the call in assay [1] and in assay [5] was inactive. Moreover, the Potency result in assay [2], in [3] and in assay [6] was “inactive” each time. For the same molecule, the Potency in assay [9] was 40.1 µM (active); in assay [10], 179 nM (active) and 356 nM (active); in assay [11], 12.7 µM (active) and 31.7 µM (active); in [12], 2.26 µM (active) and 5.03 µM (active); in assay [13] it was 35.7 µM (active) and 15.9 µM (active).
In the case of `CC(C)OC(=O)COc1ccc(Cl)cc1Cl`, the Potency result in assay [2], in [3], in assay [4], in assay [6], in assay [8] and in assay [7] was “inactive” throughout. Further, in assay [13], the Potency entry was “inactive”. The molecule was classed as inactive in [5]. Moreover, the Potency in assay [10] is 11.1 µM (active) and 50.2 µM (active); in assay [11], 35 µM (active) and 35.6 µM (active); in [12], 6.23 µM (active) and 63.3 µM (active).
As to `Nc1ccc(Cl)c(N)c1`, the Potency result in assay [2], in [3], in assay [4], in [6], in assay [9] and in [7] was “inactive” in each case. The call in [5] was inactive. In addition, the Potency in [8] is 61.3 µM (active); in [10], 11.3 µM (active) and 20 µM (active); in assay [12], 40 µM (active) and 35.6 µM (active); in [13], 11.3 µM (active) and 31.7 µM (active).
Take `COc1ccc([N+](=O)[O-])cc1N`: the Potency result in assay [2], in assay [3], in [4], in [9] and in assay [7] was “inactive” throughout. Further, the molecule was called inactive in [5]. Besides, the Potency in assay [10] was 35.7 µM (active) and 79.6 µM (active); in assay [11], 40.1 µM (active) and 63.3 µM (active); in [12] it was 22.5 µM (active) and 31.7 µM (active); in assay [13], 35.7 µM (active) and 35.6 µM (active).
Take `O=S(=O)(O)c1ccccc1`: the molecule was called inactive in assay [1] and in assay [5]. Moreover, the Potency result in assay [2], in assay [3], in assay [4], in assay [6] and in assay [7] was “inactive” in each case.
For `CCNc1cccc(C)c1`, the Potency result in assay [2], in assay [3], in [4], in assay [6], in assay [8] and in assay [9] was “inactive” in each case. Besides, the Potency result in assay [12], in assay [7] and in assay [13] was “inactive” each time. Besides, the outcome in assay [5] was inactive. Further, the Potency in [10] was 30.5 µM (active) and inactive.
As to `Brc1ccc(Br)c(Br)c1`, the Potency result in [2], in [3], in assay [4], in assay [6], in assay [8] and in assay [9] was “inactive” throughout. The Potency entry in assay [10], in assay [11], in assay [12], in assay [7] and in [13] was “inactive” each time. In addition, the molecule was classed as inactive in assay [5].
